IL-1B inflam inh: qHTS for Inhibitors of Inflammasome Signaling: IL-1-beta AlphaLISA Primary Screen; actives 4.7% (n = 360,000); activity change, % at 57.5 µM; THP-1 LPS/ATP IL-1B secretion, AlphaLISA, 16 h; hits give low values; in the data active = activity change below about -50%; inconclusive = mostly about -30% to -49%
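Secreted IL-1B measured by AlphaLISA bead assay after 16 h compound exposure of THP-1 cells; compounds (final up to 57.5 uM) added 1 h before LPS (250 ng/mL) and ATP (1.25 mM) stimulation; lower signal means less secretion.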
TDP1 cell CPT: qHTS for Inhibitors of human tyrosyl-DNA phosphodiesterase 1 (TDP1): qHTS in cells in presence of CPT; chicken DT40 Tdp1-/-;hTDP1 cells + 20 nM CPT, ATP luminescence, 48 h; Potency, µM (series often up to 46.2 µM), actives largely listed as inhibitors; actives 12% (n = 420,000); AID 686979, 2013; note: nearly all actives have a fitted effect of over 55% in size
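Cell growth measured by CellTiter-Glo luminescence after a minimum 48 h, 37 C compound exposure with 20 nM CPT in Tdp1-knockout DT40 cells stably expressing hTDP1, seeded 400/well; qHTS titration format.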
HT1080NT lethal: qHTS for induction of synthetic lethality in tumor cells producing 2HG: qHTS for the HT-1080-NT fibrosarcoma cell line. HT-1080-NT fibrosarcoma viability, CellTiter-Glo ATP luminescence, 48 h. Potency, µM (titrated, usually from 46.1 µM), most hits filed as cytotoxic. actives 1.6% (n = 360,000). AID 686970, 2013;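 note: NT is the 2HG producing partner of a matched IDH1 knockdown line; nearly all actives have a fitted effect of over 55% in size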
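HT-1080-NT fibrosarcoma cells (2HG-overproducing), 750 cells/well in RPMI with 5% FBS, dosed after 2 h and incubated 48 h at 37C. CellTiter-Glo luminescence normalized to DMSO and no-cell wells; concentration-response curves fitted and classed.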
DT40 TDP1 no CPT: qHTS for Inhibitors of human tyrosyl-DNA phosphodiesterase 1 (TDP1): qHTS in cells in absence of CPT. DT40 Tdp1-/- hTDP1 cells, no CPT, ATP luminescence, 48 h. Potency, µM (doses to about 46.2 µM), usual class: inhibitors. actives 15% (n = 420,000). AID 686978, 2013; note: nearly all actives have a fitted effect of over 55% in size
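Growth of hTDP1-complemented DT40 Tdp1-knockout cells is measured by ATP luminescence after at least 48 hr compound exposure at 37 °C, with DMSO substituting for the 20 nM CPT used in the parallel screen.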
HT1080 IDH1KD tx: qHTS for induction of synthetic lethality in tumor cells producing 2HG: qHTS for the HT-1080-IDH1KD cell line; Potency, µM (highest dose often 46.1 µM), most hits filed as cytotoxic; actives 2% (n = 360,000); HT-1080 IDH1 knockdown viability, ATP luminescence, 48 h
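In this qHTS, HT-1080 cells depleted of IDH1 are exposed for 48 h at 37 °C to compound titrations. Toxicity is scored from CellTiter-Glo luminescence, with DMSO as full viability and medium alone as none.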
Numbers stand for hits; n = inactive; u = inconclusive; x = no result shown. A selection: hits, their analogues and other compounds. The true share with any hit is near 19%. Unless noted, calls come from the whole dose curve; as a rule, active = well fitted curve in the direction sought with a large enough effect; inconclusive = small, poorly fitted or top-dose-only effect, or another doubt; inactive = no such curve, though single readings can be large; an effect the other way counts as inactive or inconclusive.

SMILES | IL-1B inflam inh | TDP1 cell CPT | HT1080NT lethal | DT40 TDP1 no CPT | HT1080 IDH1KD tx
CCn1c(SCC(=O)Nc2ccc(C(C)=O)cc2)nc2ccccc21 | n | u | n | u | n
CN(C)c1nc(NCc2ccccc2)nc(SCC(=O)Nc2ccc(Cl)c(Cl)c2)n1 | n | 21µM | u | u | u
CC1CCCN(Cc2nc3c(c(=O)n(C)c(=O)n3C)n2CCCc2ccccc2)C1 (stereo not drawn) | n | 21µM | n | 18µM | n
O=C(N/N=C/C(Br)=C/c1ccccc1)c1cccnc1 | -95 | 2.6µM | u | 2.1µM | n
CCC(CC)C(=O)c1c[nH]c(C(=O)NCc2ccccc2OC)c1 | n | 21µM | n | u | n
Cc1ccc2ncc(C(=O)c3ccc(C)c(C)c3)c(S(=O)(=O)c3ccc(F)cc3)c2c1 | x | 8.2µM | x | 9.2µM | x
CC(NC(=O)C1CCCCC1)C(c1cccs1)N1CCN(C)CC1 (stereo not drawn) | n | n | n | n | n
CCCCN(C(=S)SC)C1CCS(=O)(=O)C1 (stereo not drawn) | x | n | n | n | n
CN(CC(=O)Nc1ccc(F)cc1)C(=O)COc1ccccc1Cc1ccccc1 | -69 | u | n | u | n
COc1cccc(-c2nc3cc(SC)ccc3cc2CN(C(=O)c2sccc2C)C2CC2)c1 | x | n | x | n | x
CCN(/N=C/c1ccc(Cl)cc1)c1cc(=O)n(C)c(=O)[nH]1 | n | n | n | n | n
O=C(C1CCCN(S(=O)(=O)c2ccc(F)cc2)C1)N1CCCC1 (stereo not drawn) | n | n | n | n | n
Clc1cccc2sc(N3CCN(c4ccccc4)CC3)nc12 | n | 23.1µM | n | 20.6µM | n
Cc1nc2ccccn2c1C(=O)N/N=C/c1ccc([N+](=O)[O-])o1 | n | 2.9µM | n | 5.8µM | n
O=c1[nH]c(SCc2ccc(Cl)cc2)nc2ccccc12 | n | n | n | n | n
CN(c1ccc(OCC(=O)NC2CCC(O)CC2)cc1)S(=O)(=O)c1ccc(Cl)cc1 (stereo not drawn) | n | u | n | 13µM | n
COCCNC(=O)C1CCCN(Cc2cccc(C(F)(F)F)c2)CC1 (stereo not drawn) | n | n | n | n | n
CCCC(=O)OCCNc1cc(SCCC(=O)OC)c2nonc2c1[N+](=O)[O-] | -86 | 16µM | u | u | u
COc1ccc(N(C(=O)c2ccco2)S(=O)(=O)c2ccccc2)cc1 | n | n | n | n | n
CNC[C@@H]1Oc2cc(Br)ccc2S(=O)(=O)N([C@@H](C)CO)C[C@H]1C | n | u | n | u | n
O=C(NCc1ccccc1)C(=O)NCC1OCCN1S(=O)(=O)c1ccc2c(c1)OCCO2 (stereo not drawn) | n | u | n | n | n
CN1c2ccc(Cl)cc2C(=O)NC1c1ccc([N+](=O)[O-])s1 (stereo not drawn) | n | 21µM | u | 23µM | 23µM
c1ccc(-c2nc(NCc3ccco3)c3ccccc3n2)nc1 | n | 2.59µM | n | 2.59µM | u
COc1ccc2c(c1)OC[C@H]1[C@H]2N2C(=O)c3cc(OC)ccc3NC(=O)[C@@]2(C)[C@H]1c1ccccc1 | n | u | u | u | u
Cc1ccc(NC(=O)c2nc(-c3ccncc3)no2)c(Cl)c1 | x | n | x | n | x
SMILES | IL-1B inflam inh | TDP1 cell CPT | HT1080NT lethal | DT40 TDP1 no CPT | HT1080 IDH1KD tx
CCOC(=O)c1csc(NC(=O)CN2CCCCC2)n1 | n | n | n | n | n
Cc1ccc2nc(NC(=S)NC(=O)c3ccco3)sc2c1 | n | 5.17µM | n | 3.26µM | n
CCN(CC)C(=O)[C@H]1C[C@H](CC(=O)NCCC2=CCCCC2)C(=O)N2CCc3c([nH]c4ccc(Cl)cc34)[C@]12C | -54 | 16µM | n | 21µM | n
Cc1ccccc1C(=O)NC(=S)N(C)CCc1ccccn1 | n | n | n | n | u
O=C(NCC1COc2ccccc2O1)c1cccc(S(=O)(=O)NCc2ccccc2)c1 (stereo not drawn) | n | u | n | u | n
COc1ccc(CCNC(=O)c2cccc(Br)c2)cc1OC | n | u | n | n | n
O=S(=O)(/N=C/c1ccccc1O)c1cccs1 | n | n | n | n | n
COc1ccccc1/C=C/c1onc(C)c1S(=O)(=O)N1CCC(C(=O)NC2CCCCCC2)CC1 | n | u | n | n | n
COc1ccc(NC(=O)CSc2nc3ccccc3n2CC(=O)N2CCCC(C)C2)cc1 (stereo not drawn) | x | u | x | 20.6µM | x
COc1ccc(N2CCN(C(=O)C3CCN(S(=O)(=O)c4ccc5c(c4)oc(=O)n5C)CC3)CC2)cc1 | n | u | n | 9.2µM | n
Cc1onc(C(=O)N2CCN(C(c3ccccc3)c3ccccc3)CC2)c1[N+](=O)[O-] | -98.7 | u | n | u | n
COc1cccc(-c2ccc(NC(=O)C3CCCN(Cc4cc(C)[nH]n4)C3)cc2)c1 (stereo not drawn) | n | u | n | u | u
COc1ccc(-c2csc(NC3OC(=O)c4c3ccc(OC)c4OC)n2)cc1OC (stereo not drawn) | x | 9.2µM | 2.1µM | 15µM | 2.6µM
COc1ccc(Cl)cc1N=Cc1c(O)c2ccccc2oc1=O | n | 16.4µM | n | u | n
OCC1(Cc2ccccc2)CCCN(Cc2ccc(-c3ccco3)cc2)C1 (stereo not drawn) | -84 | u | u | 23µM | u
CN(Cc1ccc(F)cc1)C(=O)c1cc(S(=O)(=O)N2CCCCC2)ccc1N1CCOCC1 | n | u | n | 16µM | n
O=S(=O)(c1ccc(-c2csc(Nc3ccc(F)cc3)n2)cc1)N1CCCC1 | n | 12µM | u | 12µM | u
Cc1cc(C)cc(NC(=O)CSc2ccc(-c3ccccn3)nn2)c1 | n | 16µM | u | u | u
Cc1ccc(S(=O)(=O)N(C)c2ccc(OCc3cccc(C)c3)cc2)cc1 | n | u | n | 18µM | n
Cc1cc(F)ccc1S(=O)(=O)N(C(=O)c1ccncc1)c1ccc(OC(=O)c2ccncc2)cc1 | n | 23.1µM | n | 14.6µM | n
CCN1CCN(S(=O)(=O)c2ccc(Cl)c(C(=O)N(C)Cc3ccc(C(C)(C)C)cc3)c2)CC1 | n | u | u | 11.6µM | u
CN(CC(=O)NC(=O)NC1CCCCC1)CC(=O)Nc1ccccc1C(F)(F)F | n | u | n | u | n

Screening data as filed in PubChem.
